Bioassay records deposited in PubChem BioAssay by National Center for Advancing Translational Sciences (NCATS).
RORgamma inh = qHTS for inhibitors of ROR gamma transcriptional activity | Potency, µM (series often up to 53.6 µM), most hits filed as inhibitors | 310,000 compounds, 5.4% hits | AID 2551, 2010 | Drosophila S2 Gal4-RORgamma UAS-luciferase reporter, 20 h; also: nearly all actives have a fitted effect of over 60% in size
Target sequence (P51450 whole entry, looked up, the tested form may be a part): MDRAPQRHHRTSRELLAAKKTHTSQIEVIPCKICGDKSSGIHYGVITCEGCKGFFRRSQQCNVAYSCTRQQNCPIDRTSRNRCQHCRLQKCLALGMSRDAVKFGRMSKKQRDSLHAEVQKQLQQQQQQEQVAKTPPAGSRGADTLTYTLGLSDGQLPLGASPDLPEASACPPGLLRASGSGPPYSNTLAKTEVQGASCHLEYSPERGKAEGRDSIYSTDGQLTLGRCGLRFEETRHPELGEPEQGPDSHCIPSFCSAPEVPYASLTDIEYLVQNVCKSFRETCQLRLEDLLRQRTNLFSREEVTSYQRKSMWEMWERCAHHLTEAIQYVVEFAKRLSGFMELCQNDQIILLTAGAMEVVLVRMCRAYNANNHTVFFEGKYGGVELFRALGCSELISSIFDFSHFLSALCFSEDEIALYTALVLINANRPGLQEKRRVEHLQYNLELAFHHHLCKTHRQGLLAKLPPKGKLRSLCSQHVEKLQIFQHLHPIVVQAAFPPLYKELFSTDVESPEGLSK
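Compounds are pin-transferred onto Drosophila Schneider cells expressing a copper-inducible Gal4–ROR gamma transactivation domain fusion. After 1 hr, copper sulfate is added to 700 uM final; luciferase is read 20 hr later.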
IL-1B inflam inh = qHTS for Inhibitors of Inflammasome Signaling: IL-1-beta AlphaLISA Primary Screen. 360,000 compounds, 4.7% hits. AID 743279, 2014. activity change, % at 57.5 µM. THP-1 LPS/ATP IL-1B secretion, AlphaLISA, 16 h; stronger effect = lower value; in the data active = activity change below about -50%; inconclusive = mostly about -30% to -49%
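Secreted IL-1B measured by AlphaLISA bead assay after 16 h compound exposure of THP-1 cells; compounds (final up to 57.5 uM) added 1 h before LPS (250 ng/mL) and ATP (1.25 mM) stimulation; lower signal means less secretion.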
Gal4-VP16 FLuc = VP16 counterscreen qHTS for inhibitors of ROR gamma transcriptional activity; Drosophila S2 Gal4-VP16 UAS-luciferase, luminescence, 20 h; Potency, µM (top dose mostly 53.6 µM), most hits filed as inhibitors; 310,000 compounds, 3.5% hits;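 also: Gal4-VP16 expression switched on by copper sulfate through the metallothionein promoter; nearly all actives have a fitted effect of over 50% in size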
LDHA inh = qHTS assay for inhibitors of human lactate dehydrogenase. AID 1347041, 2019. purified LDHA, NADH/diaphorase-resazurin fluorescence; stronger effect = lower value. 480,000 compounds, 0.15% hits. activity change, % (values are at about 110 or 230 µM); in the data active = activity change below about -30%; inconclusive = mostly about -25% to -30%
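Human LDH5 at 2 nM final in Tris HCl pH 7.4 with 0.06 mM NADH and 0.2 mM pyruvate, reacted 5 minutes at room temperature. Remaining NADH coupled via diaphorase/resazurin; resorufin fluorescence read at 0 and 20 minutes, normalized to enzyme-free and DMSO wells.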
DT40 TDP1 no CPT = qHTS for Inhibitors of human tyrosyl-DNA phosphodiesterase 1 (TDP1): qHTS in cells in absence of CPT. AID 686978, 2013. 420,000 compounds, 15% hits. Potency, µM (series often up to 46.2 µM), hits mostly inhibitors. DT40 Tdp1-/- hTDP1 cells, no CPT, ATP luminescence, 48 h; also: nearly all actives have a fitted effect of over 55% in size
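A cellular qHTS used chicken DT40 cells lacking endogenous Tdp1 but carrying stably transfected human TDP1. Compounds were applied without camptothecin, and cell growth kinetics were judged by ATP-dependent luminescence after ≥48 hr.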
TDP1 cell CPT = qHTS for Inhibitors of human tyrosyl-DNA phosphodiesterase 1 (TDP1): qHTS in cells in presence of CPT | chicken DT40 Tdp1-/-;hTDP1 cells + 20 nM CPT, ATP luminescence, 48 h | Potency, µM (highest dose often 46.2 µM), most hits filed as inhibitors | 420,000 compounds, 12% hits; also: nearly all actives have a fitted effect of over 55% in size
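Cell growth measured by CellTiter-Glo luminescence after a minimum 48 h, 37 C compound exposure with 20 nM CPT in Tdp1-knockout DT40 cells stably expressing hTDP1, seeded 400/well; qHTS titration format.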
Large screens that a line does not name were inactive. Most compounds without a hit are left out; they make up all but 18% or so of the library. Unless noted, calls follow the shape of the dose curve; as a rule, active = well fitted curve in the direction sought with a large enough effect; inconclusive = small, poorly fitted or top-dose-only effect, or another doubt; inactive = no such curve, though single readings can be large; an effect the other way counts as inactive or inconclusive.

Cc1ccc(NC(=O)/C=C/c2ccc([N+](=O)[O-])s2)cc1	RORgamma inh inconclusive, IL-1B inflam inh -95.9, Gal4-VP16 FLuc inconclusive, DT40 TDP1 no CPT 3.66µM, TDP1 cell CPT 3.26µM
Nc1ccc([N+](=O)[O-])cc1C(=O)O	none (no result: RORgamma inh, IL-1B inflam inh, Gal4-VP16 FLuc, DT40 TDP1 no CPT, TDP1 cell CPT)
NNC(=O)c1sc(-c2ccc(Cl)cc2)cc1N	IL-1B inflam inh -77.6, Gal4-VP16 FLuc inconclusive
Cc1ccc(CNC(=O)Cn2c(C)cc3ccccc32)cc1	none (no result: RORgamma inh, IL-1B inflam inh, Gal4-VP16 FLuc, DT40 TDP1 no CPT, TDP1 cell CPT)
Cc1ccc2nc(-c3cccc(NC(=O)c4ccc5c(c4)OCCO5)c3)oc2c1	RORgamma inh inconclusive, DT40 TDP1 no CPT inconclusive
Cc1cccc(-n2c3nc(=O)[nH]c(=O)c-3cc3ccccc32)c1C	none (no result: RORgamma inh, IL-1B inflam inh, Gal4-VP16 FLuc, DT40 TDP1 no CPT, TDP1 cell CPT)
CC(=O)c1ccc(-n2c(SCC(=O)c3c[nH]c4ccccc34)nc3ccccc3c2=O)cc1	RORgamma inh 1.41µM, IL-1B inflam inh inconclusive, DT40 TDP1 no CPT 11.6µM, TDP1 cell CPT 20.6µM
CCc1cc2c(=O)c(-c3ccc4c(c3)OCCO4)coc2cc1OC(=O)c1ccco1	Gal4-VP16 FLuc inconclusive, DT40 TDP1 no CPT 20.6µM, TDP1 cell CPT inconclusive
O=C(O)c1cnc(Cl)c(Cl)c1	none (no result: RORgamma inh, IL-1B inflam inh, Gal4-VP16 FLuc, DT40 TDP1 no CPT, TDP1 cell CPT)
CCCCNC(=O)C1(C)CCCCN1C(=O)c1oc2ccccc2c1C (stereo unspecified)	DT40 TDP1 no CPT 10µM, TDP1 cell CPT 15µM (no result: RORgamma inh, Gal4-VP16 FLuc)
Cc1ccc(S(=O)(=O)N2CCOCC2)cc1NC(=O)COC(=O)c1ccccc1C(F)(F)F	none (no result: RORgamma inh, IL-1B inflam inh, Gal4-VP16 FLuc, DT40 TDP1 no CPT, TDP1 cell CPT)
CCC(C(=O)N1CCC(C(N)=O)CC1)n1nc(C)n2c(cc3occc32)c1=O (stereo unspecified)	none
COCCN(Cc1cc2cc3c(cc2nc1Cl)OCO3)C(=O)Nc1ccc(OC)cc1	DT40 TDP1 no CPT 10µM, TDP1 cell CPT inconclusive
O=S1(=O)N[C@H](Cc2ccccc2)COc2cc(N3CCC[C@H]3CO)ccc21	DT40 TDP1 no CPT inconclusive (no result: RORgamma inh, Gal4-VP16 FLuc)
O=C(Nc1cccc(Cl)c1)NC1(C(=O)NCc2cccs2)CCCCC1	DT40 TDP1 no CPT 25.9µM, TDP1 cell CPT 20.6µM
COCCn1c(SCC(=O)N2CCN(c3ccccc3)CC2)nc2c(c1=O)SC(C)C2 (stereo unspecified)	DT40 TDP1 no CPT 18µM, TDP1 cell CPT 21µM
CCCCC[C@@H](C)N1C[C@H](COCc2ccccc2)Oc2cc(N3CCC[C@H]3CO)ccc2S1(=O)=O	DT40 TDP1 no CPT 16µM, TDP1 cell CPT 9.2µM (no result: RORgamma inh, Gal4-VP16 FLuc)
Cc1ccc(C)c(NC(=S)N2CCN(c3ccccn3)CC2)c1	RORgamma inh 13µM, Gal4-VP16 FLuc inconclusive
COc1ccc(-c2cc(-c3n[nH]c(=S)n3-c3cccc4ccccc34)[nH]n2)cc1	RORgamma inh inconclusive
O=C(CN1CCCCC1)Nc1oc2ccccc2c(=O)c1-c1ccc(Cl)cc1	none (no result: RORgamma inh, IL-1B inflam inh, Gal4-VP16 FLuc, DT40 TDP1 no CPT, TDP1 cell CPT)
Cc1ccc(NNC(=O)c2ccno2)c(C)c1	DT40 TDP1 no CPT 18.4µM
Clc1ccc(CN2CCN(c3ncnc4sc5c(c34)CCCC5)CC2)cc1Cl	DT40 TDP1 no CPT 23µM, TDP1 cell CPT 21µM (no result: RORgamma inh, IL-1B inflam inh, Gal4-VP16 FLuc)
CCN(CCC(F)(F)F)C(=O)c1ccc2ccccc2n1	none (no result: RORgamma inh, IL-1B inflam inh, Gal4-VP16 FLuc, DT40 TDP1 no CPT, TDP1 cell CPT)
COc1ccc(CN2CCC[C@]3(N[C@H](c4ccc(OC)cc4)[C@@H]4C(=O)N(Cc5ccccc5)C(=O)[C@@H]43)C2=O)cc1	DT40 TDP1 no CPT 16µM, TDP1 cell CPT 21µM (no result: RORgamma inh, Gal4-VP16 FLuc)
CC(=O)Nc1ccc(N2C(=O)CSC2c2c(F)cccc2Cl)cc1 (stereo unspecified)	TDP1 cell CPT inconclusive
CCCCCn1nc(C(=O)NCCN(C)CCOC)c2ccccc2c1=O	none (no result: RORgamma inh, IL-1B inflam inh, Gal4-VP16 FLuc, DT40 TDP1 no CPT, TDP1 cell CPT)
